We go through 72 compounds from PubChem BioAssay AID504832 (National Center for Advancing Translational Sciences (NCATS), 2011).

Hit rate of the full screen: of about 310,000 compounds, about 18,000 (5.8%) were called active. Where a call stands in place of a potency, no number is given. Another 22% or so got no clear call; they are omitted. Calls come from the whole dose curve; as a rule, active = well fitted inhibition curve with a large enough effect; inconclusive = small, poorly fitted or top-dose-only effect, or another doubt; inactive = no such curve, though single readings can be large or run the other way. The full list was thinned out, with actives kept by preference.
Potency is the fitted concentration of half-maximal effect.

A short description of the assay: Primary qHTS for delayed death inhibitors of the malarial parasite plastid, 48 hour incubation. The settings on record: P. falciparum luciferase growth in erythrocytes; series mostly up to 28.7 µM. An outline of the steps: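 Parasite viability was followed by luminescence of a genomically integrated firefly luciferase. Cultures held 0.1% parasitemia at 2% hematocrit (final), incubated under 5% CO2 at 37 C.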
In general terms: qHTS replaces the single test concentration by a dilution series.
On to `CN(Cc1ccccc1)C(=O)C(=O)c1cn(CC(=O)N2CCCC2)c2ccccc12`, for which the Potency entry is “inactive”.

Regarding `CN(C(=O)c1cccc([N+](=O)[O-])c1)c1ccccc1C(=O)NCc1ccccc1`, the Potency result was “inactive”.

On to `Cc1ccc(S(=O)(=O)NCCC(=O)Nc2cccc(S(N)(=O)=O)c2)cc1C`, for which the Potency result is “inactive”.

In the case of `COc1cccc(N(CC(=O)NC2CCCC2)C(=O)CCCC(=O)Nc2ccccn2)c1`, the Potency result is “inactive”.

As to `Cc1cc(C)n2nc(C(=O)OCC(=O)N(CCC#N)c3ccc(F)cc3)nc2n1`, the Potency result is “inactive”.

Take `O=C(NCc1ccncc1)c1ccc(NS(=O)(=O)c2cccc([N+](=O)[O-])c2)cc1`: the Potency entry is “inactive”.

As for `COc1ccccc1C(C)NC(=O)Cc1ccsc1` (configuration not stated), the Potency entry was “inactive”.

Turning to `CS(=O)(=O)N1CCN(C(=O)c2cc3ccccc3oc2=O)CC1`, the Potency result was “inactive”.

Take `Cc1ccc(NC(=O)NNC(=O)c2sccc2-n2cccc2)cc1`: the Potency entry is “inactive”.

Regarding `CCN1CCN(c2ccc([N+](=O)[O-])cc2C#N)CC1`, the Potency is 4.15 µM (active).

For the compound `O=C(Nc1cccc(-c2nc3ccccc3[nH]2)c1)c1ccc(C(=O)Nc2cccc(-c3nc4ccccc4[nH]3)c2)cc1`, the Potency is 0.37 µM (active).

Turning to `COC(=O)C1=C(c2ccc(C(C)=O)cc2)C[C@@H]2CC[C@H]1N2C(=O)NCCNC(C)=O`, the Potency result is “inactive”.

With `S=c1[nH]ccn1-c1ccc(Cl)cc1`, the Potency entry was “inactive”.

As to `C[C@H](NC(=O)c1nc[nH]c1C(=O)N[C@@H](C)C(=O)OC(C)(C)C)C(=O)OC(C)(C)C`, the Potency is 9.28 µM (active).

Consider `O=C(CCNS(=O)(=O)c1ccccc1)Nc1ccc(Cl)cc1C(=O)c1ccccc1`, for which the Potency was 11.7 µM (active).

Take `CC(Sc1nnc(-c2cccs2)n1C1CC1)C(=O)NCC1CCCO1` (configuration not stated): the Potency result is “inactive”.

For the compound `Cc1cccc(NC(=O)c2nc[nH]c2C(=O)NCC(=O)OCc2ccccc2)c1`, the Potency entry was “inactive”.

For `NS(=O)(=O)c1ccc(NC(=S)N2CCCC2)cc1`, the Potency result is “inactive”.

Consider `Cc1ccc(S(=O)(=O)Nc2nc(C)cc(N/N=C/c3ccc(O)cc3)n2)cc1`, for which the Potency entry was “inactive”.

For `C/C(=N\NC(=O)c1cc(-c2ccc(O)cc2)nc2ccccc12)c1cccnc1`, the Potency entry is “inactive”.

As to `CC(NS(=O)(=O)c1ccc(OCC(=O)N2CCCC2)cc1)c1ccccc1` (configuration not stated), the Potency result was “inactive”.

Turning to `CCOC(=O)N1CCN(C(c2cccnc2)c2ccc3cccnc3c2O)CC1` (configuration not stated), the Potency was 11.7 µM (active).

For `CC(CC(=O)Nc1cc(C(F)(F)F)ccc1Cl)c1ccccc1` (configuration not stated), the Potency entry is “inactive”.

Consider `Cc1cc2nc(-c3ccc(NC(=O)c4cccnc4)cc3)oc2cc1C`, for which the Potency entry is “inactive”.

`c1ccc(-c2cnc(CN3CCN(c4ccccc4)CC3)o2)cc1`: the Potency entry was “inactive”.

Consider `CCCSc1nc2sc3c(c2c(=O)n1-c1ccc(OC)cc1)CCN(C)C3`, for which the Potency is 7.38 µM (active).

On to `CCN(c1ccc2c(c1)OCO2)S(=O)(=O)c1cc(Br)cc2c1N(C(=O)C1CC1)CC2`, for which the Potency was 1.47 µM (active).

Regarding `CCOCCCNc1c(CC)c(C)c(C#N)c2nc3ccccc3n12`, the Potency is 3.29 µM (active).

As to `COCCNc1ncnc2c1nc1n2CCCC1`, the Potency entry is “inactive”.

`CC1CCC(NC(=O)CNC(=O)c2ccc3ccccc3c2)CC1` (configuration not stated): the Potency result was “inactive”.

For the compound `COc1cc(OC)cc(C(=O)NCCCn2ccnc2)c1`, the Potency result is “inactive”.

Take `Cc1ccc(C)c(N2CCN(C(=O)CCc3nc4ccccc4[nH]3)CC2)c1`: the Potency entry was “inactive”.

For the compound `Cc1cccc(OP(=O)(Oc2cccc(C)c2)OC(c2ccccc2)C(F)(F)F)c1` (configuration not stated), the Potency was 10.4 µM (active).

Take `Cc1csc2nc(O)c(C(=O)NCCN3CCOCC3)c(=O)n12`: the Potency entry is “inactive”.

Regarding `C=CCc1cccc(/C=N/NC(=O)COc2ccc(-n3cnnn3)cc2)c1O`, the Potency entry was “inactive”.

`O=C(Nc1ccc(NC(=O)c2ccc3c(c2)OCO3)cc1)c1cccc(Cl)c1`: the Potency result was “inactive”.

As to `COc1cc(/C=C2\CCCc3c2nc2ccccc2c3C(=O)O)cc(Cl)c1O`, the Potency result was “inactive”.

For the compound `C=C(C)COc1ccc(-c2n[nH]c(C)c2-c2ccccc2OC)c(O)c1`, the Potency was 8.28 µM (active).

Consider `Cc1ccc(CN(CC(=O)NC2CCCCC2)C(=O)c2csnn2)cc1`, for which the Potency result was “inactive”.

For the compound `CCc1ccc(-c2nn(-c3ccccc3C)cc2C(=O)N2CCN(C3CCS(=O)(=O)C3)CC2)cc1` (configuration not stated), the Potency entry was “inactive”.

As to `Cc1ccc(Cc2nnc(SCC(=O)Nc3ccccc3C)[nH]c2=O)cc1`, the Potency entry is “inactive”.

Take `O=C(O)/C=C/c1cn(-c2ccccc2)nc1-c1cccs1`: the Potency result is “inactive”.

With `Cc1noc(C)c1COC(=O)COc1ccc(-c2ccccc2)cc1`, the Potency result was “inactive”.

Take `O=[N+]([O-])C(=c1ccc2c(c1)N1C3=C(CCCC3)CC3CCCCC31N=2)[N+](=O)[O-]` (configuration not stated): the Potency was 2.94 µM (active).

With `COc1ccccc1-c1n[nH]c2c1[C@H](C)CC[C@H]2C(C)C`, the Potency entry is “inactive”.

As to `COc1ccc([C@H]2CC(=O)C=C(/C=C/c3ccccc3)C2)cc1`, the Potency result was “inactive”.

For `O=C(OCC(=O)N1CCc2ccccc21)C1CCCN1S(=O)(=O)c1ccc(Cl)cc1` (configuration not stated), the Potency result was “inactive”.

Regarding `O=C(CCN1C(=O)C2CCCCC2C1=O)Nc1ccc(OC(F)F)cc1` (configuration not stated), the Potency result is “inactive”.

As to `CC(=O)Nc1ccc(Nc2ncnc3c2nnn3Cc2ccccc2Cl)cc1`, the Potency entry is “inactive”.

For the compound `O=C(O)c1cccc2c1C(=O)N(C1CCCC1)C2`, the Potency entry is “inactive”.

Regarding `COc1cccc2sc(N(CCCN(C)C)C(=O)C(c3ccccc3)c3ccccc3)nc12`, the Potency is 13.1 µM (active).

As to `CCOC(=O)c1c(-c2ccccc2)oc2ccc(OCC(N)=O)cc12`, the Potency result is “inactive”.

Regarding `O=C(C1CC1)N1N=C(c2ccc(Br)cc2)CC1(O)C(F)(F)F` (configuration not stated), the activity change, negative = inhibition was -12.6% [at 0.00184 µM] (inactive).

In the case of `CN(C)c1nc(Nc2ccc(Cl)c(Cl)c2)nc(N(C)C)n1`, the Potency result is “inactive”.

`Cc1cccc(C)c1NC(=S)N1CCCCCC1`: the Potency entry was “inactive”.

For `NC(=O)Nc1cccc(C(F)(F)F)c1`, the Potency result was “inactive”.

In the case of `COC(=O)c1ccccc1Sc1c(/C=N/OCc2ccc(Cl)cc2)c(C(F)(F)F)nn1C`, the Potency was 1.85 µM (active).

With `COc1cc(NC(=O)N2CCOCC2)cc(OC)c1`, the Potency result was “inactive”.

On to `COc1ccc(Cl)cc1NC(=O)COc1ccc2c(c1)OCO2`, for which the Potency entry was “inactive”.

For `COc1ccc(N2CCN(c3ccc([N+](=O)[O-])cc3Cl)CC2)cc1`, the Potency entry is “inactive”.

For the compound `CC(C)CCNC(=O)C1CCCN(S(=O)(=O)c2ccc(F)cc2)C1` (configuration not stated), the Potency result is “inactive”.

Regarding `COC(=O)c1ccc(CSc2ccccc2C)o1`, the Potency entry was “inactive”.

For the compound `NC(=O)CC(NC(=O)Cc1ccc(Br)cc1)c1ccc(NC2CC3CCC2C3)c([N+](=O)[O-])c1` (configuration not stated), the Potency entry was “inactive”.

Turning to `CCOc1ccc(NC(=O)C2CCCN(C(=O)Nc3ccccc3)C2)cc1` (configuration not stated), the Potency result is “inactive”.

Turning to `Cc1cccc(C(=O)NCCCN(C)CCCNC(=O)c2cccc(C)c2)c1`, the Potency result is “inactive”.

Regarding `COCCn1c(SCC(=O)Nc2nc(C)cs2)nnc1C(C)C`, the Potency result is “inactive”.

`CCC1C(=O)NCCN1C(=O)c1ccc2nc(Cc3ccc(OC)cc3)oc2c1` (configuration not stated): the Potency entry was “inactive”.

As to `COc1ccc(CN2CCN(C(=O)c3cc(C4CC4)nn3-c3ccccc3)CC2)cc1F`, the Potency was 8.28 µM (active).

In the case of `COc1ccc(S(=O)(=O)Nc2ccccc2C(=O)N2CCCC2)cc1C`, the Potency entry is “inactive”.

In the case of `CS(=O)(=O)N(CC(=O)Nc1ccc(F)cc1)C1CCCCC1`, the Potency entry was “inactive”.

Consider `C#CCOCCOCCOCCNc1nc(N2CCN(C(=O)[C@H](C(C)C)n3cc(CCO)nn3)CC2)nc(N2CCN(C(=O)[C@H]([C@@H](C)CC)n3cc(CCCN=C(N)N)nn3)CC2)n1`, for which the Potency result is “inactive”.

As to `Cc1ccc(-n2c(-c3ccc(Cl)cc3)n[nH]c2=S)cc1`, the Potency entry is “inactive”.
